Data as given in the supplement of paper PMC11732987, “Enantioselective OTUD7B fragment discovery through chemoproteomics screening and high-throughput optimisation” (Communications Chemistry, 2025).

Experiments:
Test in all cases: log2 ratio of Biotin-Ahx-Ub-VS probe labelling (fragment/DMSO); higher = less target engagement (more negative = stronger competition), active = hit call of the paper (q ≤ 0.05, log2 ratio ≤ -1)
Details in all cases: compound concentration: 200 uM; treatment time: 3 h
USP19 = target: T1, USP19 (UniProt O94966)
T1 sequence (whole entry): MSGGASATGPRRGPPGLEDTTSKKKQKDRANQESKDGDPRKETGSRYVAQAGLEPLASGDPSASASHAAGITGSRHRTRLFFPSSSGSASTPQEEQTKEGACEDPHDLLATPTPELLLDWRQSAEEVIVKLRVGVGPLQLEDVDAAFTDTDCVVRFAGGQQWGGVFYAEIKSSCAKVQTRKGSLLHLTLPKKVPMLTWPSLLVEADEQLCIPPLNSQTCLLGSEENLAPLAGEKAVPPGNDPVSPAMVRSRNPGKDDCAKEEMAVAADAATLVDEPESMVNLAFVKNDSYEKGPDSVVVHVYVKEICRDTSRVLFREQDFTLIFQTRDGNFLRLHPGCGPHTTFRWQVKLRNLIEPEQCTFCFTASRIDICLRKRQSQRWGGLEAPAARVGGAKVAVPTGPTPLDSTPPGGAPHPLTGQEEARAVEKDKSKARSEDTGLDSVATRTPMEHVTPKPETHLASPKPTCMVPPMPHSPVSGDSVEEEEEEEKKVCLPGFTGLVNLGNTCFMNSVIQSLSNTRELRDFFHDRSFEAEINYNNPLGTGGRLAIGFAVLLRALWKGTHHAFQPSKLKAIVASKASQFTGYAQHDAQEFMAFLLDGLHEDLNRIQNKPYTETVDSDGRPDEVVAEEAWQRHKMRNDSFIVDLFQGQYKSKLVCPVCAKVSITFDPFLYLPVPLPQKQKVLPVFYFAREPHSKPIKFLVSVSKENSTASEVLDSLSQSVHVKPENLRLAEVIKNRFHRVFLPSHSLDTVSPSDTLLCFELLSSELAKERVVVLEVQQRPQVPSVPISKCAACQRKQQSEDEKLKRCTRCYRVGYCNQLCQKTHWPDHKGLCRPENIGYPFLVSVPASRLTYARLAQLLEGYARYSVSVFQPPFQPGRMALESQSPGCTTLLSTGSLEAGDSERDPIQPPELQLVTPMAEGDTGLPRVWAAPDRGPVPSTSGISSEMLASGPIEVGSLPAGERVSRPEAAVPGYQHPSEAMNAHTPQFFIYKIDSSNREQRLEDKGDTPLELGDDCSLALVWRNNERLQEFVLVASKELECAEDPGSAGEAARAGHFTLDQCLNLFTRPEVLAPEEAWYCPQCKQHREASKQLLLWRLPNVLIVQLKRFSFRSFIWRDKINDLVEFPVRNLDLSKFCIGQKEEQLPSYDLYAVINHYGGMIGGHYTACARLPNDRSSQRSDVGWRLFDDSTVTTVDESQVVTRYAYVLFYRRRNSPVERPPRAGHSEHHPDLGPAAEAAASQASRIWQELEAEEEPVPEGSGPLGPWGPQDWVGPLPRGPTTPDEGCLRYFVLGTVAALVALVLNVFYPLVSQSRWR
Method in brief: (§1)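 Each value is an average log2 ratio of fragment to vehicle, tested by unpaired t-test. The underlying Spectronaut label-free quantities were global-median-normalised, and only proteins with ≥2 unique peptides were included. Triplicate HEK293T lysate samples (495 µg) were exposed to fragment at 200 µM or vehicle for 3 h, then to Biotin-Ahx-Ub-VS at 0.5 µM final for 1 h, before NeutrAvidin enrichment of labelled DUBs, LysC and trypsin digestion, and diaPASEF LC-MS/MS.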

USP24 = USP24 (UniProt Q9UPU5)
Chain of USP24 (Q9UPU5 whole entry): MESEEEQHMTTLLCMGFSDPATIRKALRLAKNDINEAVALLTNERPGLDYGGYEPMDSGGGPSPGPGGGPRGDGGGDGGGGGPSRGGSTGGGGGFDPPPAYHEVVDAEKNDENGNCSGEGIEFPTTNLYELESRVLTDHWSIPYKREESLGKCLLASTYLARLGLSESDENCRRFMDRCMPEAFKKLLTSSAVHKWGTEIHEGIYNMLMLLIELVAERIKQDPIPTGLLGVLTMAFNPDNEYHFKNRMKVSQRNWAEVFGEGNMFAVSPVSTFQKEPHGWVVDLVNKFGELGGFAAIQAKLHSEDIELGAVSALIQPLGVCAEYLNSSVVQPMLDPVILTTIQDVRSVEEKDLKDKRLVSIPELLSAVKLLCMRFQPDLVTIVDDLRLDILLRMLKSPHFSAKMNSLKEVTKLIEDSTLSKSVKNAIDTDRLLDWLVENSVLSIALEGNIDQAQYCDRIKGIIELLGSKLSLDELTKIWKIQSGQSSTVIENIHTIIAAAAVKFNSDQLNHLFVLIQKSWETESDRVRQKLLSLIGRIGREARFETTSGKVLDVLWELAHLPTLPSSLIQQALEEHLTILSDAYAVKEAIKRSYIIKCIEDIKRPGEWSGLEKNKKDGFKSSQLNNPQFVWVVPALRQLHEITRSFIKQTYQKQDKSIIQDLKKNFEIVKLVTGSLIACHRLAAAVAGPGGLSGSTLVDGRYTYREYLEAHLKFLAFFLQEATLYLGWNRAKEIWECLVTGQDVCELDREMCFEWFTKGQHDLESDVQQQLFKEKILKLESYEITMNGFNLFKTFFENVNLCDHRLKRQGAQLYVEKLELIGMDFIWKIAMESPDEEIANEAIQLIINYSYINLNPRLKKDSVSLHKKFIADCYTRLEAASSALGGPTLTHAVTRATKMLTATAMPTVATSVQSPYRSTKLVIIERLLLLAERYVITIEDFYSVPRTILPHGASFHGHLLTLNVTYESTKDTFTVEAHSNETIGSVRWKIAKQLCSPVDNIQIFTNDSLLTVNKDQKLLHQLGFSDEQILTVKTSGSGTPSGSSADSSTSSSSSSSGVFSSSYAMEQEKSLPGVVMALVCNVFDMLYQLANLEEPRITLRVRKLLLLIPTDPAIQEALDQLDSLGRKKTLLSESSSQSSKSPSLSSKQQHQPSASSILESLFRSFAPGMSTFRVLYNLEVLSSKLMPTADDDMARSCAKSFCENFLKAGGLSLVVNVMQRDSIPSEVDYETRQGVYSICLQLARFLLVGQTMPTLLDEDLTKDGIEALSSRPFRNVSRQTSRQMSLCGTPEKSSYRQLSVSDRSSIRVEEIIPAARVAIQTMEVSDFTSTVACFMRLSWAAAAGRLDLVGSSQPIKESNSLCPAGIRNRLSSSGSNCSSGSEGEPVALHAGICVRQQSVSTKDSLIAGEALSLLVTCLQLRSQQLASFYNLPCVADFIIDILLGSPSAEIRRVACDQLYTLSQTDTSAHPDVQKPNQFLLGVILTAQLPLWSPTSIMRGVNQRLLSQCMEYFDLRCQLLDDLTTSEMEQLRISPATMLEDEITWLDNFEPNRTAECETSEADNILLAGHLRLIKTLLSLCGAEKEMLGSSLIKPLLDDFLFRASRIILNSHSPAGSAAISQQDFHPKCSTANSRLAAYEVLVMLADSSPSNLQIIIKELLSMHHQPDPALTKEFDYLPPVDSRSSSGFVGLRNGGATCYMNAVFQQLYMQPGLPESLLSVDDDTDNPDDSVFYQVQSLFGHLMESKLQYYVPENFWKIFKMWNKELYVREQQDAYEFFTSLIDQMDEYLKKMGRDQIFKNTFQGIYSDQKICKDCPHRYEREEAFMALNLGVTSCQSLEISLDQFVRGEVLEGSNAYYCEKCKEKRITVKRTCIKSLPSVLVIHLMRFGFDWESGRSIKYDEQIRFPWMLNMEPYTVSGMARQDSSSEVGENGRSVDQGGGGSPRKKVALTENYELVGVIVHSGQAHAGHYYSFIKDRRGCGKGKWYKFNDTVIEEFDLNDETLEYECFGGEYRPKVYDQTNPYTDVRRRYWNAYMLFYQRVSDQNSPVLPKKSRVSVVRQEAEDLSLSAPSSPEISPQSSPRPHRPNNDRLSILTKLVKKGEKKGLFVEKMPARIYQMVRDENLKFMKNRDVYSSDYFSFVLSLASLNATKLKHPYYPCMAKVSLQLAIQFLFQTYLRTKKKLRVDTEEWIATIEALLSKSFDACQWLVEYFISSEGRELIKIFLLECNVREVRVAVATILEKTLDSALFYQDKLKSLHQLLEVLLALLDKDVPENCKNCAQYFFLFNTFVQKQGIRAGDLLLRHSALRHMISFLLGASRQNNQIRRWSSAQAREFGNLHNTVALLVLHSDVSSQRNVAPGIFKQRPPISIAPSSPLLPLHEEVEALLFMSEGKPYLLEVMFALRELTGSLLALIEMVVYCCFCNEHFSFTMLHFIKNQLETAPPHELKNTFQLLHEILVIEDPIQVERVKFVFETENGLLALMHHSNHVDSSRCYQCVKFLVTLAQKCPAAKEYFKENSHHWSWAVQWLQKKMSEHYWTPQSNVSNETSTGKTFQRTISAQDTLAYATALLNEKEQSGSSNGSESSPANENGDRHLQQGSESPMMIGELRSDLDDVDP
Method in brief: as §1

USP25 = target: T2, USP25 (UniProt Q9UHP3)
T2 sequence (whole entry): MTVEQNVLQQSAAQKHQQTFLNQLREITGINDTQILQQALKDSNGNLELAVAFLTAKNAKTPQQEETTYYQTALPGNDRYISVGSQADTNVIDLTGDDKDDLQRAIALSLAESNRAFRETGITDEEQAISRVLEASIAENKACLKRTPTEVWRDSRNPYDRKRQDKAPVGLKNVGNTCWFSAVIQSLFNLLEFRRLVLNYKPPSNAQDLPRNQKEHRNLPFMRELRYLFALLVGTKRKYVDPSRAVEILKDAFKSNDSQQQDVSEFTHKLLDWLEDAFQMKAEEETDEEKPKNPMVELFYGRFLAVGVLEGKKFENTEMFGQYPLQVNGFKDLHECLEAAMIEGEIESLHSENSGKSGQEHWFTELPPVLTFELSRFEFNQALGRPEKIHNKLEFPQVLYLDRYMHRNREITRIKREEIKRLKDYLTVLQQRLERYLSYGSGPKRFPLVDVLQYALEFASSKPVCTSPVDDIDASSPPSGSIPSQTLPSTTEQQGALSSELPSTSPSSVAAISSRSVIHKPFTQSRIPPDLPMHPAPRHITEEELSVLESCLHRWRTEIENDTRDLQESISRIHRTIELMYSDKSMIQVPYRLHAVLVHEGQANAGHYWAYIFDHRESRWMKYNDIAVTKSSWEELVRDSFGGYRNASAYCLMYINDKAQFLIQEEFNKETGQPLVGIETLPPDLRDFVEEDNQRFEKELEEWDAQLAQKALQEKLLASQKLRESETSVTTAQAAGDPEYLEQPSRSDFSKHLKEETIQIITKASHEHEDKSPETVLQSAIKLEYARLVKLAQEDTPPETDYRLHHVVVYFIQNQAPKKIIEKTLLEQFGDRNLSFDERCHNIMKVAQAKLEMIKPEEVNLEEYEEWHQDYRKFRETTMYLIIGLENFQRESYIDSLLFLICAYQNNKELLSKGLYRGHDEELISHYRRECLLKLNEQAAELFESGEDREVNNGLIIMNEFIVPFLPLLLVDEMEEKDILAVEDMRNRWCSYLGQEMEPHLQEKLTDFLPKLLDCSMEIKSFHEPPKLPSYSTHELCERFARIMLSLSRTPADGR
Method in brief: as §1

USP28 = target: T3, USP28 (UniProt Q96RU2)
T3 sequence (whole entry): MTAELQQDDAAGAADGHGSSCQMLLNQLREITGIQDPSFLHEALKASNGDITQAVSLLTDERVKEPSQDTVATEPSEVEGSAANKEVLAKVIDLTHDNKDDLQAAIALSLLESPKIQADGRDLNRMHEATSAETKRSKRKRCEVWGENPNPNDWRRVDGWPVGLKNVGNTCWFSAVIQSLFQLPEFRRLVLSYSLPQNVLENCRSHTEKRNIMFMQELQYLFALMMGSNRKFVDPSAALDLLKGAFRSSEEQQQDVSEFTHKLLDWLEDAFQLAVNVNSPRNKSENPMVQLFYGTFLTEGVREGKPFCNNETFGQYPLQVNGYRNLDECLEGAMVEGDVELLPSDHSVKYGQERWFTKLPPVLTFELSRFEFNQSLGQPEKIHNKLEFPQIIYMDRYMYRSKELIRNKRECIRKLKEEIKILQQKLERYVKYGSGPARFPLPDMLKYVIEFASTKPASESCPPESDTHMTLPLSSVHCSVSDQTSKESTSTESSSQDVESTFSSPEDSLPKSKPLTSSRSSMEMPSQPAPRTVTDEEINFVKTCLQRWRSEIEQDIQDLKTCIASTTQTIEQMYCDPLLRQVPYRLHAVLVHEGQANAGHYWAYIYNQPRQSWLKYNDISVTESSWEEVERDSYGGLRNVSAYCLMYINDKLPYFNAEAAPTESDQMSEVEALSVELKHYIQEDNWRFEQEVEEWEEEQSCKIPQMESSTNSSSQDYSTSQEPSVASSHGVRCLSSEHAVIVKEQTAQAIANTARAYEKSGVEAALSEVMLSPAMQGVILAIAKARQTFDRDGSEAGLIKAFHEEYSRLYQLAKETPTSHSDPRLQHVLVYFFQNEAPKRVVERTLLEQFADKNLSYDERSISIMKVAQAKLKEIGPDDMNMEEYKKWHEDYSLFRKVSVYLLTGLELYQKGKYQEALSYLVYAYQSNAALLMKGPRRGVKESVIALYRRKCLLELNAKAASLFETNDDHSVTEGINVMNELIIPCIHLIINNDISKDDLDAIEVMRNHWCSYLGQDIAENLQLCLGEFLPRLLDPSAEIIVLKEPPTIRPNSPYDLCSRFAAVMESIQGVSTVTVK
Method in brief: as §1

Measured: log2 ratio of Biotin-Ahx-Ub-VS probe labelling

O=C(CCl)N1CCCC2CCCCC21 (centres undefined)
inactive: USP19 -0.188 | USP24 -0.697 | USP25 -0.193 | USP28 -0.333
